# In all, about 48,000 compounds went through this assay and about 13,000 (27%) showed an effect of 50% or more. Some of the results follow.
# System: Wolbachia pipientis
# Test: Anti-Wolbachia Cell-Based Screen
# Type: functional
# Set-up: scale not given: in the data most compounds retested in dose-response had high values
# Conditions: 5 µM
row,Compound,Percent Effect [%]
1,Cc1cncnc1C1CCN(CC(N)=O)CC1,132.7
2,CCC(OC)C(=O)NCC1CCN(c2cnn(C)c(=O)c2)CC1 (configuration not stated),-16.23
3,COCC1CN(S(=O)(=O)N(C)C)Cc2cnn(CC3CCCC3)c21.O=C(O)C(F)(F)F (configuration not stated),-5.811
4,O=C(c1cc(Cl)c[nH]c1=O)N1C[C@@H]2CC[C@H](C1)N(Cc1ccccc1)C2,80.73
5,Cc1cnc(C)c(-c2cc(O)c3c(c2)CN(c2ncccn2)CCO3)n1,-18.62
6,CN1CCC2(CC1)CCN(C(=O)c1onc3ccccc13)C2,92.75
7,Cc1ccc(O)c(C(=O)NCCCS(=O)(=O)Cc2ccccc2)c1,-4.048
8,Cn1cc(NC(=O)c2cccc(C(F)(F)F)c2)c(=O)n(C)c1=O,-3.646
9,COCCC1(CO)CCCN(Cc2ccc(C(F)(F)F)cc2)C1 (configuration not stated),-12.26
10,COCC(=O)N1CCC(c2nccnc2Oc2cccnc2C)CC1,0.288
11,CS(=O)(=O)NC1CCCN(c2ccc(C#N)cn2)C1 (configuration not stated),4.469
12,Cc1cc(CSCc2ccccn2)on1,-5.175
13,O=C(c1cncc(F)c1)N1CCC(c2ncc[nH]2)CC1,103.6
14,CC(O)CN1CCN(Cc2cccc(C#N)c2)CC1 (configuration not stated),-5.978
15,O=C(c1sccc1C1CC1)N1CCN(Cc2cscn2)CC1,132.1
16,CN1CCn2c(-c3cccc(F)c3)cnc2C12CCN(CC1CC1)CC2.O=C(O)C(F)(F)F.O=C(O)C(F)(F)F.O=C(O)C(F)(F)F,-9.47
17,CC(NC(=O)c1cc(Br)c2c(c1)OCCO2)C(N)=O (configuration not stated),-7.344
18,CN1CCN([C@@H]2CN(C(=O)CCOc3ccccc3)C[C@H]2O)CC1,98.51
19,Cc1cc(C(=O)N(C)Cc2nc(-c3ccccn3)no2)c(C)o1,-5.968
20,O=C(NC1=NCCCN1c1ccc(Cl)cc1)c1cccc(Cl)c1,17.77
21,CNC(=O)c1n[nH]c2c1C(c1cccc3[nH]ccc13)CC(=O)N2 (configuration not stated),8.838

row,Compound,Percent Effect [%]
1,CCN(CC1CCOCC1)C(=O)Cn1ccccc1=O,-19.1
2,COC(=O)C(c1cc(F)ccc1F)N(C)C(=O)c1ccccn1 (configuration not stated),114.5
3,Cc1nc(C)c(-c2nnc(SCC(=O)O)n2C(C)c2ccccc2)o1 (configuration not stated),4.033
4,CN(C)S(=O)(=O)N1CCN(c2ccnc(N3CCCC3)n2)CC1,6.981
5,Cc1oncc1C(=O)N1CCC2(CC1)CC(N1CCOCC1)C2.O=C(O)C(F)(F)F,99.49
6,COc1cc(N2CC3(CCN(c4ncccn4)C3)C2)ncn1,-18.99
7,O=c1c(CN2CCSCC2)coc(O)c1CN1CCCC1,112.9
8,Cc1nc(N)cc(C2CN(C(=O)c3ccn(C)n3)CCO2)n1 (configuration not stated),-11.99
9,CN(CC(=O)Nc1cccnc1)C1CCCN(c2cccnn2)C1 (configuration not stated),85.32
10,CCCNC(=O)NC(=O)CN(CC(C)O)c1ccccc1 (configuration not stated),5.048
11,O=C(CCC1CCCO1)NCCCO (configuration not stated),-3.139
12,COCC1c2c(cnn2CC2CCOCC2)CCN1Cc1ccoc1.O=C(O)C(F)(F)F.O=C(O)C(F)(F)F (configuration not stated),-3.551
13,CCC1CN(C(=O)c2ncccc2O)CCC(=O)N1Cc1ccccc1 (configuration not stated),-8.07
14,CC(=O)N1CCC2(C1)c1ccccc1S(=O)(=O)N2CCC(C)C (configuration not stated),83.1
15,Cn1cc(C(=O)NCCC(=O)N2CCCCC2)c(-c2cccnc2)n1,-19.31
16,CCc1cnc(NCCS(=O)(=O)CC(C)C)nc1,-2.356
17,COc1ncccc1C1CC(=O)NCc2nc3ccccn3c21 (configuration not stated),-11.47
18,COc1cccc(CC(=O)N2CC[C@@H]3CN(C)S(=O)(=O)[C@@H]3CC2)c1,102.6
19,COc1ccc(Cl)cc1NC(=O)CCC1CCCN(Cc2ncon2)C1 (configuration not stated),23.91
20,Cc1ncsc1C(=O)NC1CCN(Cc2ccc(C#N)cc2)CC1,-12.71
21,CCOc1ccccc1C(C(=O)O)N(C)Cc1nnc(C)o1 (configuration not stated),103.2

row,Compound,Percent Effect [%]
1,CCCC(=O)N(C)Cc1cccc(OC(C)C)c1,0.3075
2,CCc1[nH]n(C)c(=N)c1-c1ccc2c(c1)OCO2,-3.293
3,O=C(C1CCCN(Cc2cccnc2)C1)N1CCc2sccc2C1 (configuration not stated),6.643
4,O=C(O)C(F)(F)F.O=C1COC2(CCN(Cc3ccco3)CC2)CN1CCn1cccn1,4.018
5,Cc1ccccc1CN1CCCC1c1cncc(Nc2nncs2)n1 (configuration not stated),132.3
6,O=S(=O)(NC1CCN(CC(F)(F)F)C1)c1cc(F)cc(F)c1 (configuration not stated),-11.02
7,CCN(CC)C(=O)C1(NCc2nc(C)c(C)o2)CCCCC1,-3.366
8,CCn1nc(C)c(CN(CCOC)C(=O)c2ccccc2N(C)C)c1C,-7.863
9,O=C(Cc1cccc(O)c1)N1CCCC(O)(CN2CCCC2)CC1 (configuration not stated),146.3
10,CC(C)(NCc1cccc(C(N)=O)c1)c1ccc2c(c1)OCO2,2.76
11,CCCc1nc(C)cc(N2CCC3(CCC(=O)N(CCCO)C3)CC2)n1,11.58
12,CC(C)N[C@@H]1CC[C@@H]1NC(=O)c1ccccc1OC(F)(F)C(F)F,-9.491
13,Cc1ccc([C@H]2CN(C(C)C)C[C@@H]2NS(=O)(=O)N2CCOCC2)o1,-9.511
14,CCS(=O)(=O)CCN1CCCC1c1noc(C2CC2)n1 (configuration not stated),-6.058
15,CC(C)c1noc([C@@H]2C[C@H](NS(=O)(=O)Cc3ccccc3)CN2C)n1,-6.361
16,CC1COc2ccccc2N1C(=O)c1ccnc(-n2cncn2)c1 (configuration not stated),-16.23
17,Cc1cccc(NC(=O)N2CCC3(CCC(C(=O)N(C)C)O3)CC2)c1 (configuration not stated),100.6
18,CC(=O)c1cc(CC(=O)N2CCN(S(=O)(=O)c3ccccc3)CC2)cs1,-20.85
19,Cc1ccc(-c2noc(CN3CCOC(CN(C)C)C3)n2)cc1F (configuration not stated),-11.04
20,CC(C)c1nc(C(=O)N2CCCC(N)CC2)cs1 (configuration not stated),-4.509
